Shiga inhibitor – inhibitors of Shiga toxin in Vero cells. hit rate 9.2% among 290,000. inhibition, % at 38.7 µM. Vero cells, Shiga toxin protein synthesis inhibition reporter; in the data active = inhibition mostly above about 28%, no sharp cut-off; inactive = mostly below about 43%; note: 0% is about no effect
Pf growth 96h – P. falciparum growth inhibition at 96 hours | P. falciparum luciferase reporter growth, 96 h | Potency, µM (doses to about 28.7 µM), without a hit: at the highest dose activity change, negative = inhibition, most hits filed as inhibitors | hit rate 6.9% among 320,000 | AID 504834; note: potency is the fitted concentration of half-maximal effect; % is set by controls: 0 for no effect and ±100 for the full control effect
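Two parasite generations (96 h, 37 C, 5% CO2) of compound exposure in infected erythrocytes (0.05% parasitemia, 2% hematocrit). Luciferase-reporter P. falciparum; decreased luminescence indicates inhibited growth, aimed at apicoplast-acting delayed death.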
NS1 inh – inhibitors of influenza NS1 protein function. Potency, µM (highest dose often 46.1 µM), for inactives: top-dose activity, positive = more growth. AID 2326. hit rate 0.4% among 270,000; calls by dose curve; note: potency is the fitted concentration of half-maximal effect; actives are rising curves; nearly all actives have a fitted effect of over 50% in size
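Recovery from NS1-induced slow growth read by OD600 in budding yeast switched to galactose assay medium (pH 6.0, -URA) at 1:100 dilution. Compound 23 nl per well; the matching strain lacking NS1 serves as control.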
Sm TGR block – inhibitors of Schistosoma mansoni thioredoxin glutathione reductase; Q962Y6; purified TGR, DTNB reduction, TNB absorbance 405 nm; Potency, µM (highest dose often 114 µM), without a hit: top-dose activity change, negative = inhibition, actives largely listed as inhibitors; hit rate 3% among 360,000; AID 485364; note: potency is the fitted concentration of half-maximal effect; % is set by controls: 0 for no effect and ±100 for the full control effect; nearly all actives have a fitted effect of over 60% in size
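First, TGR (20 nM dispensed) and NADPH were mixed with compound. Second, a 15 min room-temperature incubation followed. Third, further NADPH and then DTNB were added to start the reaction. Finally, TNB absorbance was monitored kinetically.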
CHX counter – counter-screen hit for Shiga toxin inhibitors, cycloheximide. cell reporter, cycloheximide protein synthesis inhibition counterscreen. max response, %. hit rate 12% among 300,000; in the data active = max response mostly above about 13%, no sharp cut-off; inactive = mostly below about 14%; note: read at 38.3 µM for the half of the compounds with a filed dose; 0% is about no effect
Pf growth 48h – P. falciparum growth inhibition at 48 hours (one generation); P. falciparum luciferase growth in erythrocytes, 48 h; Potency, µM (doses to about 28.7 µM), without a hit: at the top dose activity change, negative = inhibition, hits mostly inhibitors; hit rate 5.9% among 310,000; note: potency is the fitted concentration of half-maximal effect; % is set by controls: 0 for no effect and ±100 for the full control effect
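Parasite viability was followed by luminescence of a genomically integrated firefly luciferase. Cultures held 0.1% parasitemia at 2% hematocrit (final), incubated under 5% CO2 at 37 C.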
Active calls of the source: *; ? = inconclusive; nt = no result given; [ ] = remark or other dose. An excerpt weighted towards active compounds, which were near 21% of everything screened. Unless noted, calls come from the whole dose curve; as a rule, active = well fitted curve in the direction sought with a large enough effect; inconclusive = small, poorly fitted or top-dose-only effect, or another doubt; inactive = no such curve, though single readings can be large; an effect the other way counts as inactive or inconclusive.

SMILES	Shiga inhibitor	Pf growth 96h	NS1 inh	Sm TGR block	CHX counter	Pf growth 48h
CCOc1ccccc1N=Nc1c(C)[nH]n(C(N)=S)c1=O	-5	?	-4%	-9%	1	0%
CS(=O)(=O)Oc1ccc2c(c1)O/C(=C\c1cccnc1)C2=O	20*	59%	6%	-1%	12	12%
Cc1ccc(S(=O)(=O)Cc2nc(-c3ccc(C(=O)NCc4ccccc4)cc3)oc2C)cc1	nt	nt	nt	32µM*	nt	nt
CC1(c2ccccc2)NC(=O)N(CC(=O)N2CCN(S(=O)(=O)c3cccc([N+](=O)[O-])c3)CC2)C1=O (stereo unspecified)	nt	-1%	nt	-16%	nt	?
CC(C)c1ccc(NC(=S)NN2C(C)CCCC2C)cc1 (stereo unspecified)	10	6.6µM*	nt	-20%	1	?
O=C(NCc1ccc(F)cc1)C(=O)NCC(c1cccs1)S(=O)(=O)c1cccs1 (stereo unspecified)	nt	nt	nt	25µM*	nt	nt
CC(C)N=C1NN=C(c2ccc(Cl)c(Cl)c2)CS1	102*	-47%	nt	8%	38*	-64%
Cc1ccc(S(=O)(=O)n2ccc(OC(=O)c3cccs3)n2)cc1	-19	77%	-9%	6.3µM*	0	53%
COc1ccc(Nc2oc(COc3ccc(OC)cc3)nc2C#N)cc1	3	25%	3%	0%	-2	?
O=C(Nc1nccs1)c1ccc(Br)o1	69*	185%	-2%	-3%	33*	174%
CCCN1CCC(=NNC(=O)c2ccc(Br)o2)CC1	70*	52%	-19%	2%	41*	21%
COC(=O)c1cccc(Cn2c(Cl)c(/C=N/NC(=O)c3ccco3)sc2=O)c1	3	8.3µM*	11%	35µM*	18*	9.3µM*
COC(=O)c1ccc(COc2ccccc2/C=C(\C#N)C(=O)Nc2ccc(C)cc2)cc1	99*	19%	4%	7%	87*	66%
C/C(=N\NC(=O)c1nnn(-c2nonc2N)c1-c1ccc2c(c1)OCO2)c1ccc(C)cc1	-6	13µM*	21%	6%	4	?
Cc1ccc(-c2noc(-c3ccc(N4CCOCC4)c([N+](=O)[O-])c3)n2)cc1	nt	nt	nt	-7%	nt	nt
CSc1scc2c1-c1nc(SCC(=O)C(C)(C)C)ncc1CC2	7	9.3µM*	6%	-8%	-4	9.3µM*
COc1ccccc1C(=O)N/N=C/C(C)=C/c1ccccc1	113	-6%	-35%	-9%	19*	15%
COC(=O)c1ccccc1NC(=O)Cn1c(CCC(=O)O)ccc1-c1ccc(C)cc1	nt	nt	nt	-6%	nt	nt
Cc1cc(C)nc(NS(=O)(=O)c2ccc(NC(=S)NC(=O)CC(C)C)cc2)n1	-2	15%	-8%	?	-3	-3%
COc1ccc(C2=Nn3c(nnc3-c3cc(OC)ccc3OC)SC2)cc1	-8	nt	nt	nt	-5	nt
Cc1nc2cc(C(=O)NCc3cccnc3)ccc2n1-c1ccc(F)cc1F	-3	39%[1.15 µM]	nt	-8%	-4	-1%
COc1cc(C(=O)NCC(=O)N/N=C/c2cccc(OC(=O)c3ccco3)c2)cc(OC)c1OC	56	?	nt	-6%	15*	16%
Cc1nc2cc(NC(=O)N3c4ccccc4CC3C)ccc2o1 (stereo unspecified)	73*	nt	-7%	1%	42*	138%
COc1ccc(CNc2ccc3cn[nH]c3c2)c(OC)c1OC	27	?	3%	-10%	5	nt
COC(=O)N/N=C(\C)c1cccc(C(F)(F)F)c1	34	15%	nt	2%	29*	0%
N=c1c2c3c(sc2nc2n1CCCCC2)CCCCC3	73*	?	-6%	0%	32*	41%
COc1ccc(CNc2nc(NCc3ccc(OC)c(OC)c3)n(C(=O)c3cccs3)n2)cc1OC	53	7.4µM*	13%	7%	26	?
O=C(N/N=C/c1cccnc1)c1cc(Br)ccc1O	53*	5%	-4%	0%	26*	92%
O=C(CCCCCn1c(=S)[nH]c2ccc(N3CCOCC3)cc2c1=O)NCc1ccc(Cl)cc1	-2	67%	nt	-12%	8	8.3µM*

Screens (PubChem BioAssay)
